# Experimental data as given in PubChem BioAssay.
# “And” between values parts separate entries of the source, which are not always exact repeats. Equal entries are not always repeated. The source made the active and inactive calls.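 Rule for the calls, unless noted: active = thallium flux through the channel raised or lowered by more than 3 SD from vehicle-only wells, actives on both sides; inactive = the rest.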
# How the values were obtained:
# [1] = blockers of polyQ-driven CASP3 activation – cell-based (AID 1583); conditions: polyglutamine-induced caspase-3 activation, cell assay; stronger effect = higher value;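 tested at 10 µM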
# [2] = yeast 75Q aggregation reduction – 75Q-TubU reporter (AID 1593); conditions: Yeast 75Q polyglutamine aggregation reporter
# [3] = blockers of cytochrome c efflux from mitochondria – biochemical, purified mitochondria (AID 1603); conditions: stronger effect = lower value;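 note: mouse liver mitochondria challenged with calcium chloride; signal normalized to the plate average as 100%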
# [4] = polyglutamine aggregate formation blockers (AID 1604); conditions: polyglutamine-induced protein aggregation inhibition assay; stronger effect = higher value; tested at 2.5 µM
# [5] = glutamate transport activators, MN-1 cells, MN-1 cell line (AID 1612); conditions: MN-1 motor neuron cells, stronger effect = higher value;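 note: tested at 1 µM final; 0% = mean of DMSO vehicle wells on each plate; positive means more glutamate uptake than control and negative means less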
# [6] = growth inhibition, single agent or in combination, cell-based, chromothripsis tumors, cisplatin or BGB combos (AID 1671449; in the data active = inhibition above about 80%;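 note: cells exposed for 96 hours; 0% = vehicle DMSO and 100% = killing by high DMSO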); conditions: LFS_MB_P medulloblastoma cells
# [7] = growth inhibition, single agent and combos, cell-based, chromothripsis tumors, cisplatin or BGB combos (AID 1671450; in the data active = inhibition above about 80%;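 note: cells exposed to compound for four days; 0% = vehicle DMSO and 100% = cell killing by high DMSO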); conditions: HDN33 neuroblastoma cells, stronger effect = higher value
# [8] = growth inhibition, single agents and combos, HTB85, cell-based, BGB or cisplatin IC20 combos, synergistic combos for chromothripsis tumors (AID 1671453; in the data active = inhibition above about 80%;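 note: cells exposed for 96 hours before readout; 0% = vehicle DMSO and 100% = high DMSO killing control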); conditions: HTB85 osteosarcoma cells, drug combinations, stronger effect = higher value
# F380Y/beta4 = assay: BK channel mutant inhibitors and activators – cell-based, U2OS BacMam, thallium flux, beta subunits, selectivity assay, profiling panel (AID 1259406); conditions: U2OS BacMam BK variants, at 30 µM;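 note: initial slope of Thallos dye fluorescence rise after thallium is added; log ratio against the mean of 0.3% DMSO vehicle wells on the same plate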
# [9] = biological target: Calcium-activated potassium channel subunit alpha-1 (Homo sapiens) + Leucine-rich repeat-containing protein 26 (Homo sapiens) (UniProt Q12791+Q2I0M4); assay: as above; conditions: U2OS BacMam BK variants, F380Y/Slo1WT/gamma1, at 30 µM
# R275C = assay: as above; conditions: U2OS BacMam BK variants, at 30 µM
# R275C/beta1 = assay: as above; conditions: U2OS BacMam BK variants, at 30 µM
# R275C/beta2Delta = assay: as above; conditions: U2OS BacMam BK variants, at 30 µM
# R275C/beta4 = assay: as above; conditions: U2OS BacMam BK variants, at 30 µM
# R275C/Slo1WT/beta2 = assay: as above; conditions: U2OS BacMam BK variants, at 30 µM
# [10] = galactose survival enhancers in mitochondrial complex I cybrids – cell-based, galactose medium, ATP luminescence, primary screen (AID 1645843;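 active = z-score of at least 1.8 in each of two replicates, scored against plate mean and spread of sample wells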;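 note: positive z means more ATP and so rescue of galactose-driven cybrid death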); conditions: complex I mutant cybrid cells, 72 h, stronger effect = higher value
# [11] = signal quenchers or enhancers, Cy5 substrate/SSB – biochemical, NIH Clinical Collection, E. coli SSB, artefact control for HCV NS3 helicase inhibitor project (AID 743268; call rule not given here); conditions: Cy5-oligo bound E. coli SSB, fluorescence interference
# [12] = system: Hepatitis C virus NS3 helicase; assay: blockers of NS3h binding to DNA – biochemical, fluorescence polarization, NIH Clinical Collection, primary screen (AID 743270; call rule not given here); conditions: NS3 helicase binding to Cy5-dT15 DNA, stronger effect = higher value, concentration not given here
# [13] = biological target: Single-stranded DNA-binding protein (Escherichia coli (strain K12)) (UniProt P0AGE0); assay: SSB-ssDNA binding inhibitors – biochemical, fluorescence polarization, NIH Clinical Collection, counter-screen for HCV NS3 helicase inhibitor project (AID 743271; in the data active = inhibition above about 28%); conditions: E. coli SSB-DNA binding, stronger effect = higher value, concentration not given here
# [14] = compounds distorting NS3 helicase fluorescence signal – biochemical, NIH Clinical Collection, artefact control for HCV NS3 helicase inhibitor project (AID 743272; call rule not given here;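 note: HCV NS3 helicase with a Cy5 labelled single stranded DNA probe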); conditions: fluorescence interference counterscreen, HCV NS3 helicase assay; stronger effect = lower value
# [15] = at 0.5 µM, stronger effect = higher value
# [16] = measured here: combination with BGB IC20, at 0.005 µM
# [17] = measured here: combination with BGB IC40, at 0.005 µM
# [18] = measured here: combination with BGB IC40, at 0.05 µM
# [19] = measured here: combination with cisplatin, at 0.5 µM, stronger effect = higher value
# [20] = measured here: combination with cisplatin, at 5 µM, stronger effect = higher value
# [21] = measured here: with BGB IC20 combination, at 0.5 µM
# [22] = measured here: with cisplatin IC20 combination, at 0.5 µM
# [23] = measured here: with BGB IC20, at 0.5 µM
# [24] = measured here: with BGB IC20, at 5 µM
# [25] = measured here: with cisplatin IC20, at 0.5 µM
# [26] = measured here: with cisplatin IC20, at 5 µM
# Calcium-activated potassium channel subunit alpha-1 (Homo sapiens) + Leucine-rich repeat-containing protein 26 (Homo sapiens), sequence (Q2I0M4 whole entry, looked up, one chain of several): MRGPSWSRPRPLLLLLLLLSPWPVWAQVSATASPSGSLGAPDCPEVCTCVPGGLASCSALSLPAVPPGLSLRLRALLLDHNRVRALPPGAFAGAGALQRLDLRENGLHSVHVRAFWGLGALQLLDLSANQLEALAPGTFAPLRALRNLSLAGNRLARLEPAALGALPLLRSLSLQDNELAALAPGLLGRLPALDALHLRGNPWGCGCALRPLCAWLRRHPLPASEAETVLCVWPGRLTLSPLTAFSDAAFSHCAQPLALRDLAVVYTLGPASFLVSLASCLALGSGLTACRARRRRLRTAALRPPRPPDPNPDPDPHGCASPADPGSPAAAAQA
structure (smiles),measurement,setting,value
Nc1nc2c(ncn2COCCO)c(=O)[nH]1,inhibition,[1],6.39%
same,score,[2],1.1
same,cytochrome c release ratio,[3],1.05
same,inhibition of aggregation,[4],51.5%
same,glutamate uptake change,[5],13.5%
same,inhibition,[6]; [15],-27.5% (inactive) and -23.8% (inactive)
same,inhibition,[6]; [16],-0.211% and -20%
same,inhibition,[6]; [17],-37.2% and -37.3%
same,inhibition,[6]; [18],-22.3% and -50.5%
same,inhibition,[6]; [19],-35.1% and -39.9%
same,inhibition,[6]; [20],-19.1% and -38.4%
same,inhibition,"[7]; BGB combo, at 5 µM",-39.6% and -25.3%
same,inhibition,[7]; at 0.5 µM,-44.3% (inactive) and -13.8% (inactive)
same,inhibition,"[7]; cisplatin combo, at 5 µM",-30.4% and 3.02%
same,inhibition,[7]; [21],-44% and -16%
same,inhibition,[7]; [22],-44.9% and -2.15%
same,inhibition,"[7]; single agent, at 5 µM",-49.5% and 10.3%
same,inhibition,[8]; at 0.5 µM,-30.1% (inactive) and -6.85% (inactive)
same,inhibition,[8]; [23],-40.8% and -11.5%
same,inhibition,[8]; [24],-33.7% and -9.07%
same,inhibition,[8]; [25],-27.1% and -11.3%
same,inhibition,[8]; [26],-43.1% and -41.4%
same,inhibition,"[8]; single agent, at 5 µM",-42.6% and 2.37%
same,log fold change Tl+ flux,F380Y/beta4,-0.0606 (inactive)
same,log fold change Tl+ flux,[9],-0.0276 (inactive)
same,log fold change Tl+ flux,R275C,-0.024 (inactive)
same,log fold change Tl+ flux,R275C/beta1,-0.0244 (inactive)
same,log fold change Tl+ flux,R275C/beta2Delta,-0.00892 (inactive)
same,log fold change Tl+ flux,R275C/beta4,0.0324 (inactive)
same,log fold change Tl+ flux,R275C/Slo1WT/beta2,0.0456 (inactive)
CCN(CC)CCCC(C)Nc1c2ccc(Cl)cc2nc2ccc(OC)cc12 (centres undefined),inhibition,[1],-263%
same,score,[2],0.79
same,cytochrome c release ratio,[3],1.44
same,inhibition of aggregation,[4],77.3%
same,glutamate uptake change,[5],2.03%
same,z-score,[10],-1.35 (inactive) and -2.13 (inactive)
same,inhibition,[6]; [15],-9.53% (inactive)
same,inhibition,[6]; [16],13.9%
same,inhibition,[6]; [17],18.9%
same,inhibition,[6]; [18],6.94%
same,inhibition,[6]; [19],-29.9%
same,inhibition,[6]; [20],113%
same,inhibition,"[7]; BGB combo, at 5 µM",99.8%
same,inhibition,[7]; at 0.5 µM,-12.9% (inactive)
same,inhibition,"[7]; cisplatin combo, at 5 µM",99.8%
same,inhibition,[7]; [21],-9.01%
same,inhibition,[7]; [22],-29.7%
same,inhibition,"[7]; single agent, at 5 µM",99.8%
same,inhibition,[8]; at 0.5 µM,-23.3% (inactive)
same,inhibition,[8]; [23],-27.3%
same,inhibition,[8]; [24],99.8%
same,inhibition,[8]; [25],-38%
same,inhibition,[8]; [26],99.9%
same,inhibition,"[8]; single agent, at 5 µM",99.9%
CCN(CC)CCCC(C)Nc1ccnc2cc(Cl)ccc12 (centres undefined),inhibition,[1],9.86%
same,score,[2],1.1
same,cytochrome c release ratio,[3],1.15
same,inhibition of aggregation,[4],68.5%
same,glutamate uptake change,[5],-7.63%
same,z-score,[10],-1.02 (inactive) and -1.18 (inactive)
CN(C)CCCN1c2ccccc2CCc2ccc(Cl)cc21,inhibition,[1],-18.9%
same,score,[2],0.98
same,cytochrome c release ratio,[3],1.15
same,inhibition of aggregation,[4],66.7%
same,glutamate uptake change,[5],6.78%
same,fluorescence ratio,[11],1 (inactive)
same,inhibition,[12],-3.18% (inactive)
same,inhibition,[13],0.29% (inactive)
same,fluorescence ratio,[14],1 (inactive)
same,z-score,[10],-1.52 (inactive) and -1.25 (inactive) and -0.78 (inactive)
same,log fold change Tl+ flux,F380Y/beta4,0.151 (active)
same,log fold change Tl+ flux,[9],-0.0105 (inactive)
same,log fold change Tl+ flux,R275C,0.0284 (inactive)
same,log fold change Tl+ flux,R275C/beta1,0.00748 (inactive)
same,log fold change Tl+ flux,R275C/beta2Delta,-0.0594 (inactive)
same,log fold change Tl+ flux,R275C/beta4,0.278 (active)
same,log fold change Tl+ flux,R275C/Slo1WT/beta2,-0.0809 (inactive)
CCC1(c2ccccc2)C(=O)NCNC1=O,inhibition,[1],9.61%
same,score,[2],1.24
same,cytochrome c release ratio,[3],1.19
same,inhibition of aggregation,[4],63%
same,glutamate uptake change,[5],-24.4%
same,fluorescence ratio,[11],1.04 (inactive)
same,inhibition,[12],-2.27% (inactive)
same,inhibition,[13],-0.48% (inactive)
same,fluorescence ratio,[14],0.97 (inactive)
same,z-score,[10],1.15 (inactive) and 0.365 (inactive) and 1.9 (inactive)
same,log fold change Tl+ flux,F380Y/beta4,0.00245 (inactive)
same,log fold change Tl+ flux,[9],0.023 (inactive)
same,log fold change Tl+ flux,R275C,-0.0184 (inactive)
same,log fold change Tl+ flux,R275C/beta1,-0.0109 (inactive)
same,log fold change Tl+ flux,R275C/beta2Delta,-0.0215 (inactive)
same,log fold change Tl+ flux,R275C/beta4,0.0127 (inactive)
same,log fold change Tl+ flux,R275C/Slo1WT/beta2,-0.0237 (inactive)
CC1=C(CC(=O)O)c2cc(F)ccc2/C1=C\c1ccc(S(C)=O)cc1 (centres undefined),inhibition,[1],12.6%
same,score,[2],0.78
same,cytochrome c release ratio,[3],0.97
same,inhibition of aggregation,[4],78.9%
same,glutamate uptake change,[5],3.54%
same,fluorescence ratio,[11],1.04 (inactive)
same,inhibition,[12],-7.73% (inactive)
same,inhibition,[13],-3.53% (inactive)
same,fluorescence ratio,[14],1.01 (inactive)
same,z-score,[10],-0.94 (inactive) and -0.735 (inactive) and -0.12 (inactive)
same,log fold change Tl+ flux,F380Y/beta4,0.0346 (inactive)
same,log fold change Tl+ flux,[9],0.0386 (inactive)
same,log fold change Tl+ flux,R275C,-0.0121 (inactive)
same,log fold change Tl+ flux,R275C/beta1,-0.0305 (inactive)
same,log fold change Tl+ flux,R275C/beta2Delta,-0.0296 (inactive)
same,log fold change Tl+ flux,R275C/beta4,0.044 (inactive)
same,log fold change Tl+ flux,R275C/Slo1WT/beta2,0.0257 (inactive)
CC[C@H]1CN2CCc3cc(OC)c(OC)cc3[C@@H]2C[C@@H]1C[C@H]1NCCc2cc(OC)c(OC)cc21,z-score,[10],-0.955 (inactive)
Cc1noc(NS(=O)(=O)c2ccc(N)cc2)c1C,inhibition,[1],16.5%
same,score,[2],1.57
same,cytochrome c release ratio,[3],0.89
same,inhibition of aggregation,[4],1.83%
same,glutamate uptake change,[5],-4.32%
same,z-score,[10],-0.585 (inactive) and 0.925 (inactive)
same,log fold change Tl+ flux,F380Y/beta4,-0.0245 (inactive)
same,log fold change Tl+ flux,[9],0.0135 (inactive)
same,log fold change Tl+ flux,R275C,-0.023 (inactive)
same,log fold change Tl+ flux,R275C/beta1,-0.0138 (inactive)
same,log fold change Tl+ flux,R275C/beta2Delta,0.00261 (inactive)
same,log fold change Tl+ flux,R275C/beta4,-0.0229 (inactive)
same,log fold change Tl+ flux,R275C/Slo1WT/beta2,-0.0743 (inactive)
CCOC(=O)[C@H](CCc1ccccc1)N[C@H]1CCc2ccccc2N(CC(=O)O)C1=O,fluorescence ratio,[11],1.03 (inactive)
same,inhibition,[12],-1.98% (inactive)
same,inhibition,[13],2.98% (inactive)
same,fluorescence ratio,[14],1.04 (inactive)
same,z-score,[10],0.145 (inactive)
same,log fold change Tl+ flux,F380Y/beta4,0.0138 (inactive)
same,log fold change Tl+ flux,[9],0.0131 (inactive)
same,log fold change Tl+ flux,R275C,0.0199 (inactive)
same,log fold change Tl+ flux,R275C/beta1,-0.0262 (inactive)
same,log fold change Tl+ flux,R275C/beta2Delta,0.041 (inactive)
same,log fold change Tl+ flux,R275C/beta4,-0.0252 (inactive)
same,log fold change Tl+ flux,R275C/Slo1WT/beta2,-0.00529 (inactive)
CC(C)C(=O)Nc1ccc([N+](=O)[O-])c(C(F)(F)F)c1,inhibition,[1],28.6%
same,score,[2],0.95
same,cytochrome c release ratio,[3],0.83
same,inhibition of aggregation,[4],22.5%
same,glutamate uptake change,[5],-7.31%
same,fluorescence ratio,[11],0.94 (inactive)
same,inhibition,[12],-1.36% (inactive)
same,inhibition,[13],2.57% (inactive)
same,fluorescence ratio,[14],0.88 (inactive)
same,z-score,[10],-0.565 (inactive) and -0.735 (inactive) and -1.1 (inactive)
same,log fold change Tl+ flux,F380Y/beta4,-0.0805 (inactive)
same,log fold change Tl+ flux,[9],-0.0492 (inactive)
same,log fold change Tl+ flux,R275C,-0.0976 (active)
same,log fold change Tl+ flux,R275C/beta1,-0.0165 (inactive)
same,log fold change Tl+ flux,R275C/beta2Delta,0.0539 (inactive)
same,log fold change Tl+ flux,R275C/beta4,-0.0876 (inactive)
same,log fold change Tl+ flux,R275C/Slo1WT/beta2,-0.0286 (inactive)
